# Measurements as given in paper PMC7862700, “An all-to-all approach to the identification of sequence-specific readers for epigenetic DNA modifications on cytosine”.
# Experiments:
# Test in all cases: DAPPL (digital affinity profiling via proximity ligation, sequencing); 10 mM Tris-HCl pH 7.5, 50 mM NaCl, 1 mM DTT, 4% glycerol, room temperature, 30 min; GST-TFs on glutathione beads, 16-mer random dsDNA library, 0.1% formaldehyde crosslink after washing; high values mean tight binding
# Conditions in all cases: protein: recombinant; tags: N-terminal GST; dsDNA, one strand shown
# [1] = biological target: T1, FEV (Homo sapiens, UniProt Q99581 1-238)
# T1 sequence: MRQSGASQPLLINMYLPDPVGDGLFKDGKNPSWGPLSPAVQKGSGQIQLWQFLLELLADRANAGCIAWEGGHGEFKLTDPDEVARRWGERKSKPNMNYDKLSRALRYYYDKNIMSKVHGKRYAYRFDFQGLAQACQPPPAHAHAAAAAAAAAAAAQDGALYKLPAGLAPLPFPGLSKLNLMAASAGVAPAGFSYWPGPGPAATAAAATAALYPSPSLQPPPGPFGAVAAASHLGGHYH
# In short: (§1)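 A tag-only sample was pooled with DNA-barcoded human transcription factors that had been expressed in yeast as GST fusions and captured on glutathione beads. The pools were incubated for 30 min at room temperature with 200 nmole of a random double-stranded 16-mer DNA library in Tris/NaCl/DTT/glycerol buffer, then washed, crosslinked with 0.1% formaldehyde, proximity-ligated (BsaI/T4 ligase, 1 h, 37 °C), PCR-amplified and sequenced on an Illumina NextSeq500. Binding signal is each hexamer's read frequency for a factor divided by its frequency for the tag-only sample.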
# [2] = biological target: ETV5 (Homo sapiens, UniProt P41161 1-510)
# Chain of ETV5 (P41161 whole entry): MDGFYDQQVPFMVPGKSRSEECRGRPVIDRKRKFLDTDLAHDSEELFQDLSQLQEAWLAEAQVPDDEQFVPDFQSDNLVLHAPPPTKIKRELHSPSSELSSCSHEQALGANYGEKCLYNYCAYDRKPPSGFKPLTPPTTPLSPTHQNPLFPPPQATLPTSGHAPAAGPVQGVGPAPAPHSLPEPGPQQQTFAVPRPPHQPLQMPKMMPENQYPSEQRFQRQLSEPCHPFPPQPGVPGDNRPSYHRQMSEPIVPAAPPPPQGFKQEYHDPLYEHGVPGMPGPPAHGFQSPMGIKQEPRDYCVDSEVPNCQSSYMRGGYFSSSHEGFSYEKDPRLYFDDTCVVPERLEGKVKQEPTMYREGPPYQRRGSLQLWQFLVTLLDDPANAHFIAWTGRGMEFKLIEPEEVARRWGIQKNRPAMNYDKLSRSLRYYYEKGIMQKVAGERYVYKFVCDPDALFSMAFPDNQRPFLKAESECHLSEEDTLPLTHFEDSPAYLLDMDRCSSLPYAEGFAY
# In short: as §1
# [3] = biological target: T2, SPIC (Homo sapiens, UniProt Q8N5J4 1-248)
# T2 sequence: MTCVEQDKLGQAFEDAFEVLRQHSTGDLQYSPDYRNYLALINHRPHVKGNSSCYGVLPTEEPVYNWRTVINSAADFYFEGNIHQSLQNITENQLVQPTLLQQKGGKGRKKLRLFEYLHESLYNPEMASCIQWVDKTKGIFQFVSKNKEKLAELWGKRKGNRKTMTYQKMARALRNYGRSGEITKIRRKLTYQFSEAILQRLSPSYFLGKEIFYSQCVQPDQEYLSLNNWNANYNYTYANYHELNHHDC
# In short: as §1
# [4] = biological target: ELF4 (Homo sapiens, UniProt Q99607 1-663)
# Chain of ELF4 (Q99607 whole entry): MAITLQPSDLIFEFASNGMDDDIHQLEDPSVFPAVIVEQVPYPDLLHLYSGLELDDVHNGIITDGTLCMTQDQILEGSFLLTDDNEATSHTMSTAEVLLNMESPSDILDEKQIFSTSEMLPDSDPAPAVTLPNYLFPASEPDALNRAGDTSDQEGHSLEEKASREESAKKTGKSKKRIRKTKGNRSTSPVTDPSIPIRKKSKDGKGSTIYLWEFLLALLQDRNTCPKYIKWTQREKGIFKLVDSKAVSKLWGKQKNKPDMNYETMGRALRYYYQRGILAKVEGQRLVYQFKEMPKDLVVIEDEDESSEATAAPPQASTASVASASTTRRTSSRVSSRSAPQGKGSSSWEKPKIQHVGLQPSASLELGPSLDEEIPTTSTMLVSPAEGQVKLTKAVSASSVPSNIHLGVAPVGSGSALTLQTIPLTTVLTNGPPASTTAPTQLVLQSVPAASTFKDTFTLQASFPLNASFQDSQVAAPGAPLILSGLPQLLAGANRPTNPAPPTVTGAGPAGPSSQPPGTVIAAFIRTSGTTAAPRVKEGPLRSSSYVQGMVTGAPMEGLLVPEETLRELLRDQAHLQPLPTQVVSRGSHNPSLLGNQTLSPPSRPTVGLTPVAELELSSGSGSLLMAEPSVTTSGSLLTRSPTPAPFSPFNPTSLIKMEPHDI
# In short: as §1
# [5] = biological target: T3, ELK4 (Homo sapiens, UniProt P28324-2 1-405)
# T3 sequence: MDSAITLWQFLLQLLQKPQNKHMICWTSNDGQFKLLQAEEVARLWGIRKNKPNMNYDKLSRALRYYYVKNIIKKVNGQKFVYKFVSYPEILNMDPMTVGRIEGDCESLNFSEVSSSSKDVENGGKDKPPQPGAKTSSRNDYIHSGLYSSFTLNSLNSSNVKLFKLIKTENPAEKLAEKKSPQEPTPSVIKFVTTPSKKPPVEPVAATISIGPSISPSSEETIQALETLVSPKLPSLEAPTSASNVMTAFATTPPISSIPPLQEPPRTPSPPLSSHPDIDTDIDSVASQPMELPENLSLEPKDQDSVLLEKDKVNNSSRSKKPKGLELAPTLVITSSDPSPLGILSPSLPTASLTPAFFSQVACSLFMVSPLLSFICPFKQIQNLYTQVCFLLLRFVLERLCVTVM
# In short: as §1
# [6] = biological target: T4, ETV2 (Homo sapiens, UniProt O00321 1-342)
# T4 sequence: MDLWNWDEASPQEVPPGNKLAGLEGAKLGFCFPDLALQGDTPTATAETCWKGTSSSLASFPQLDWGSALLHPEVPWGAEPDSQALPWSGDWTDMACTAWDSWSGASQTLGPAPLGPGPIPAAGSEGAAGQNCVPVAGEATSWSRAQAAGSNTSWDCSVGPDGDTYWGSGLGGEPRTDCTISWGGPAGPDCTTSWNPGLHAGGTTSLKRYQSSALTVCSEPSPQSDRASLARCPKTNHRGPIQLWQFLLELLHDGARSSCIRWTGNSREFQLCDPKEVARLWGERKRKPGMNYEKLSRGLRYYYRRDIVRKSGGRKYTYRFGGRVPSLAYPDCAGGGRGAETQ
# In short: as §1
# [7] = biological target: T5, ELF3 (Homo sapiens, UniProt P78545 1-371)
# T5 sequence: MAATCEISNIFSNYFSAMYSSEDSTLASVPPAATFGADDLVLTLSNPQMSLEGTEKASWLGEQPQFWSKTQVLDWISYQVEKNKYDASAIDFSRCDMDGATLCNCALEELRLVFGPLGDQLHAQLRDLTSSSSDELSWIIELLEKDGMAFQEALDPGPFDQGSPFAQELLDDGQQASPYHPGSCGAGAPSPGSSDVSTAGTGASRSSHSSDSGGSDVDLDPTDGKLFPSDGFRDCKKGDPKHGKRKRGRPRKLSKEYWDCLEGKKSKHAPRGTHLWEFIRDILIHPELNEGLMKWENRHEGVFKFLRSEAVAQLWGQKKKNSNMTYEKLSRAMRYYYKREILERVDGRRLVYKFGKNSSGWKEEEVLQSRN
# In short: as §1
# [8] = biological target: ETV1 (Homo sapiens, UniProt P50549 1-477)
# Chain of ETV1 (P50549 whole entry): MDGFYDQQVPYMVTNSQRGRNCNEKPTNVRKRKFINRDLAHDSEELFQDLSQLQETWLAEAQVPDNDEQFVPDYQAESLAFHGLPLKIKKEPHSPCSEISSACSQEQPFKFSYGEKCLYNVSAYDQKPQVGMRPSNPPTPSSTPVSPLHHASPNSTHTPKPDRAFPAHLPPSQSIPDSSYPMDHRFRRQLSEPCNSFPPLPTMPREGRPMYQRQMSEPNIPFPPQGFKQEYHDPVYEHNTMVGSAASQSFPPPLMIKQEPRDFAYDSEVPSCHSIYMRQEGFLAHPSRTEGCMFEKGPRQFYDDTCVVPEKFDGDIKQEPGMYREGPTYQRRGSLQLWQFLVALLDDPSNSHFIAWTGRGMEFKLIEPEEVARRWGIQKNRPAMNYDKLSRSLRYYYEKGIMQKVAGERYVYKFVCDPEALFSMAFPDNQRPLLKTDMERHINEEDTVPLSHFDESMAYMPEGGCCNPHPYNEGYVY
# In short: as §1
# [9] = biological target: T6, ERF (Homo sapiens, UniProt P50548 1-548)
# T6 sequence: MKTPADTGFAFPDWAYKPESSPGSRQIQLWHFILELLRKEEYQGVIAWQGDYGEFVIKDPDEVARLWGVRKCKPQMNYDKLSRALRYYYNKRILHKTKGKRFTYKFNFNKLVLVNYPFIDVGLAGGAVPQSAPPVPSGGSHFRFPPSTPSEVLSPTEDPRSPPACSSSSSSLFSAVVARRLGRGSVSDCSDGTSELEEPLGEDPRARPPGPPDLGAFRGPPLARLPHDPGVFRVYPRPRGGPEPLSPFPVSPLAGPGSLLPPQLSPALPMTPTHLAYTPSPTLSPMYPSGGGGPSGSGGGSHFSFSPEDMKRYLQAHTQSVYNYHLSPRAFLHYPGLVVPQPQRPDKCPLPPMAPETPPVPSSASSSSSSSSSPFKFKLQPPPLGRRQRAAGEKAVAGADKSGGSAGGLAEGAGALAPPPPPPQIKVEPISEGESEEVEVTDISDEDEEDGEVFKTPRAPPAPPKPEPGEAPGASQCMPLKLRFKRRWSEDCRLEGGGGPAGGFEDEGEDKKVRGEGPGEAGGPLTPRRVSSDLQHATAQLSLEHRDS
# In short: as §1
# [10] = biological target: T7, ETV3L (Homo sapiens, UniProt Q6ZN32 1-361)
# T7 sequence: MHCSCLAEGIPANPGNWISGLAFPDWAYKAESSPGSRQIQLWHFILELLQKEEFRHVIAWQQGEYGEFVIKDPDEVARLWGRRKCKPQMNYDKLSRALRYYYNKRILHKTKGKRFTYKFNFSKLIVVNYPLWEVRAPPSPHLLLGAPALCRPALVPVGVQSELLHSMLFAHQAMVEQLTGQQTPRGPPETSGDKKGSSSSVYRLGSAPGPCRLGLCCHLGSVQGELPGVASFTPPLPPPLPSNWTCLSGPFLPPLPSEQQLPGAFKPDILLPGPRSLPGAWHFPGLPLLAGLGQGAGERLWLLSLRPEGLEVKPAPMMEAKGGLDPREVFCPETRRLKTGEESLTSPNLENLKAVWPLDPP
# In short: as §1
# [11] = biological target: T8, ETS2 (Homo sapiens, UniProt P15036 1-469)
# T8 sequence: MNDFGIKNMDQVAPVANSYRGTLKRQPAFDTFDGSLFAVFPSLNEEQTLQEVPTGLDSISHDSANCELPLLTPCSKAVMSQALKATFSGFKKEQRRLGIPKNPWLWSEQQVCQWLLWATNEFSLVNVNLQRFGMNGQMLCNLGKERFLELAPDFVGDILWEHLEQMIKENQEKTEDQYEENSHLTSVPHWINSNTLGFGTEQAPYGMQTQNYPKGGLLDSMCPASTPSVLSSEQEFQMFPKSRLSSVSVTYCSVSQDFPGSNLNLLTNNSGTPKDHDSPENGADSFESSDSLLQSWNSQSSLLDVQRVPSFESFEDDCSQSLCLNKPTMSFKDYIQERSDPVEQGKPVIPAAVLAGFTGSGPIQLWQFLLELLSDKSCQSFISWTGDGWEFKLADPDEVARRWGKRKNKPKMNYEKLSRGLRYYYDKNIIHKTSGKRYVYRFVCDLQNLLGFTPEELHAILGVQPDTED
# In short: as §1
# [12] = biological target: T9, SPDEF (Homo sapiens, UniProt O95238 1-335)
# T9 sequence: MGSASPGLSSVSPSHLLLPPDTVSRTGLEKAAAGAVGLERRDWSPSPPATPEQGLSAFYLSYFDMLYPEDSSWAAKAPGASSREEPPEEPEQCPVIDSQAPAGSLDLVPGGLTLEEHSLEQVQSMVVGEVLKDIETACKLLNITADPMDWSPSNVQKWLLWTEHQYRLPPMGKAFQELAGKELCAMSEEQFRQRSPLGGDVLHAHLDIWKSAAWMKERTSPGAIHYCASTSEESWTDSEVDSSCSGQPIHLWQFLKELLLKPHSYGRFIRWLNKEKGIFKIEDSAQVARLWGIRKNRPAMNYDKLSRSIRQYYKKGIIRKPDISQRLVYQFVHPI
# In short: as §1
# [13] = biological target: T10, ETV7 (Homo sapiens, UniProt Q9Y603 1-341)
# T10 sequence: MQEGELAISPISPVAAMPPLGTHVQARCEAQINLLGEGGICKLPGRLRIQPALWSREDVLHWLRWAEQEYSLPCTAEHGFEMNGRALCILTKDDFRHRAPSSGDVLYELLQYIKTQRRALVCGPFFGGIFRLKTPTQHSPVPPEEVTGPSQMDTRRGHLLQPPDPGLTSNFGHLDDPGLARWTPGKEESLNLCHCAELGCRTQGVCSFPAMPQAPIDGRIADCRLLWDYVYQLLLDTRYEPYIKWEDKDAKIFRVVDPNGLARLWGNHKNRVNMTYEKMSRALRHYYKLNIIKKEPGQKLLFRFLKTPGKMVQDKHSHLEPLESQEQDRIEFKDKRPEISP
# In short: as §1
# [14] = biological target: T11, ELF5 (Homo sapiens, UniProt Q9UKW6-2 1-255)
# T11 sequence: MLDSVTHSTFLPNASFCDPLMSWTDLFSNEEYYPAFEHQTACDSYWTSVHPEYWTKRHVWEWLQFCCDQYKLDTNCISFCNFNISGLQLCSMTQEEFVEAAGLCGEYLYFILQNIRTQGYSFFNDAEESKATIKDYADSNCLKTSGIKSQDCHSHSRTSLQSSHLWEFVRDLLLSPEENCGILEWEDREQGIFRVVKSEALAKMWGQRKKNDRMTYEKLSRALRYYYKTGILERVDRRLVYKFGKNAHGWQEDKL
# In short: as §1
# [15] = biological target: T12, ETV3 (Homo sapiens, UniProt P41162-2 1-143)
# T12 sequence: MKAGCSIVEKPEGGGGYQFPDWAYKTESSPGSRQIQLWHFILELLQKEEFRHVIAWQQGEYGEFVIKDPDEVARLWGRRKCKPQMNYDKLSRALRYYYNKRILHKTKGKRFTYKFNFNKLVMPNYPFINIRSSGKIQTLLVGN
# In short: as §1
# [16] = biological target: ETV6 (Homo sapiens, UniProt P41212 1-452)
# Chain of ETV6 (P41212 whole entry): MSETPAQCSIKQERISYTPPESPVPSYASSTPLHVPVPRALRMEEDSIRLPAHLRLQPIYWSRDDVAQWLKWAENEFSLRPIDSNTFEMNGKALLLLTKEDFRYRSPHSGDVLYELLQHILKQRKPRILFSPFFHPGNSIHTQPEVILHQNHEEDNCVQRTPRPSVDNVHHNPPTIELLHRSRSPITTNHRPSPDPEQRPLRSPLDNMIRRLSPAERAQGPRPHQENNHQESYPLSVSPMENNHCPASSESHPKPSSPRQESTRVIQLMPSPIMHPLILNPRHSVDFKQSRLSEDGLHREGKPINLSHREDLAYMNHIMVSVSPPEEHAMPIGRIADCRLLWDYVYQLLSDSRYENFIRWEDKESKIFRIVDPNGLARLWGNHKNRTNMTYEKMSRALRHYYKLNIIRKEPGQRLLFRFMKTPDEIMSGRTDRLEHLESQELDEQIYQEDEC
# In short: as §1
Sequence,binding signal [1],binding signal [2],binding signal [3],binding signal [4],binding signal [5],binding signal [6],binding signal [7],binding signal [8],binding signal [9],binding signal [10],binding signal [11],binding signal [12],binding signal [13],binding signal [14],binding signal [15],binding signal [16]
ACCGGA,"6.19 fold enrichment (6-mer frequency, TF over GST control)","3.33 fold enrichment (6-mer frequency, TF over GST control)","2.63 fold enrichment (6-mer frequency, TF over GST control)","2.78 fold enrichment (6-mer frequency, TF over GST control)","2.4 fold enrichment (6-mer frequency, TF over GST control)","3.02 fold enrichment (6-mer frequency, TF over GST control)","3.15 fold enrichment (6-mer frequency, TF over GST control)","3.45 fold enrichment (6-mer frequency, TF over GST control)","2.82 fold enrichment (6-mer frequency, TF over GST control)","2.97 fold enrichment (6-mer frequency, TF over GST control)","3.14 fold enrichment (6-mer frequency, TF over GST control)","4.52 fold enrichment (6-mer frequency, TF over GST control)","2.74 fold enrichment (6-mer frequency, TF over GST control)","3.2 fold enrichment (6-mer frequency, TF over GST control)","3.45 fold enrichment (6-mer frequency, TF over GST control)","3.16 fold enrichment (6-mer frequency, TF over GST control)"
CGTCAA,"1.08 fold enrichment (6-mer frequency, TF over GST control)","1.08 fold enrichment (6-mer frequency, TF over GST control)","1.19 fold enrichment (6-mer frequency, TF over GST control)","1.15 fold enrichment (6-mer frequency, TF over GST control)","1.12 fold enrichment (6-mer frequency, TF over GST control)","1.2 fold enrichment (6-mer frequency, TF over GST control)","1.2 fold enrichment (6-mer frequency, TF over GST control)","1.12 fold enrichment (6-mer frequency, TF over GST control)","1.13 fold enrichment (6-mer frequency, TF over GST control)","1.09 fold enrichment (6-mer frequency, TF over GST control)","1.16 fold enrichment (6-mer frequency, TF over GST control)","1.15 fold enrichment (6-mer frequency, TF over GST control)","1.09 fold enrichment (6-mer frequency, TF over GST control)","1.08 fold enrichment (6-mer frequency, TF over GST control)","1.06 fold enrichment (6-mer frequency, TF over GST control)","1.15 fold enrichment (6-mer frequency, TF over GST control)"
GTATAC,"1.2 fold enrichment (6-mer frequency, TF over GST control)","1.24 fold enrichment (6-mer frequency, TF over GST control)","1.2 fold enrichment (6-mer frequency, TF over GST control)","1.3 fold enrichment (6-mer frequency, TF over GST control)","1.29 fold enrichment (6-mer frequency, TF over GST control)","1.1 fold enrichment (6-mer frequency, TF over GST control)","1.18 fold enrichment (6-mer frequency, TF over GST control)","1.31 fold enrichment (6-mer frequency, TF over GST control)","1.41 fold enrichment (6-mer frequency, TF over GST control)","1.16 fold enrichment (6-mer frequency, TF over GST control)","1.32 fold enrichment (6-mer frequency, TF over GST control)","1.3 fold enrichment (6-mer frequency, TF over GST control)","1.2 fold enrichment (6-mer frequency, TF over GST control)","1.31 fold enrichment (6-mer frequency, TF over GST control)","1.23 fold enrichment (6-mer frequency, TF over GST control)","1.19 fold enrichment (6-mer frequency, TF over GST control)"
